Source: PubChem BioAssay
This excerpt belongs to a sample that is enriched for hits.
UCHL1 inh = inhibitors of human UCHL1 deubiquitinase; P09936; purified UCHL1, Ub-rhodamine cleavage fluorescence; inhibition, % at 20 µM; 47,000 tested, 0.2% active; AID 1645859
Target sequence (P09936 whole entry, looked up): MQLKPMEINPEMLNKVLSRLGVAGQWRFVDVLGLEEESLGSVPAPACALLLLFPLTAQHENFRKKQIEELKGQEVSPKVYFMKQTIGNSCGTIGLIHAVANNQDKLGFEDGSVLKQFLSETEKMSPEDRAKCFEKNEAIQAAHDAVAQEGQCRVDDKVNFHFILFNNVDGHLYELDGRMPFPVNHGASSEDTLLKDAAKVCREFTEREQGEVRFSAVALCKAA
OTUD3 block = inhibitors of human OTUD3 deubiquitinase; purified OTUD3, Ub-rhodamine fluorescence, 2 h; 47,000 tested, 0.7% active; inhibition, % at 25 µM; Q5T2D3; AID 1645858
* hit, by the source's call. Rule as the data show it: active = inhibition above about 30%; inactive = the rest.

SMILES	UCHL1 inh	OTUD3 block
O=C1N(CC2CCCCC2)CCN1c1ccc2c(c1)CCC2	2.0	10.5
CC(Sc1n[nH]c2nc3ccccc3n12)C(=O)Nc1ccc2c(c1)OCCO2 (configuration not stated)	0.2	34.0*
O=c1c2cc([N+](=O)[O-])ccc2nc(CN2CCN(c3ncccn3)CC2)n1-c1ccccc1F	1.2	8.2
Cc1ccc(-c2nnc(-c3nnn(-c4ccc(C)cc4)c3C)o2)cc1	0.0	9.4
O=S(=O)(c1ccc(Cl)cc1)N(Cc1ccccc1)Cc1nnnn1-c1ccccc1	9.1	17.3
O=C(Nc1nccs1)C1c2ccccc2C(=O)N(Cc2ccccc2)C12CCCC2 (configuration not stated)	68.6*	9.5
N#C/C(=C\c1ccc(OCc2cccc(C(=O)O)c2)cc1)c1ccc(F)cc1	5.1	8.3
CCc1cccc(C)c1NC(=O)Cn1c(C(C)NC(=O)c2ccc(C)cc2)nc2ccccc21 (configuration not stated)	3.3	23.7
Cc1nnc(-c2ccc3ccn(CC(=O)N4CCCc5ccccc54)c3c2)o1	51.3*	2.1
O=C1CC2C3CCC(=O)c4c(O)ccc(c43)C2(O)c2cccc(O)c21 (configuration not stated)	16.9	20.5
O=C(COC(=O)c1cc2ccccc2cc1O)NCCc1ccccc1	0.7	8.1
COc1ccc(NC(=O)Cn2c(=O)n(CC(=O)NCc3ccc(C)cc3)c(=O)c3sccc32)cc1OC	10.5	31.6*
COc1ccccc1CNC(=O)c1ccccc1OCc1ccccc1Cl	6.1	30.4*
CC1OC2CC(O)C1(O)C1=C2C(O)=C(C(N)=O)C(=N)C1=O (configuration not stated)	52.0*	51.0*
COc1ccc(NC(=O)C(C)n2c(=O)cc(-c3ccccc3)c3c(C)nn(C)c32)cc1OC (configuration not stated)	4.1	20.8
COCCN1C(=O)c2ccccc2C(C(=O)Nc2ccccn2)C12CCCCC2 (configuration not stated)	-1.5	-8.0
COC(=O)c1ccc(CSc2nc3ccncc3n2CC(=O)N2CCCC2)cc1	-0.7	-3.0
Cc1cc(-c2ccnc3c(C#N)cnn23)c(C)s1	-3.0	-8.9
O=C(Nc1ccc(F)cc1)c1ccc2c(c1)C1C3CCC(C3)C1C(c1ccccc1)N2 (configuration not stated)	0.1	-7.0
COc1ccc(OC)c(C2=NO[C@]3(C(=O)Nc4ccccc43)[C@H]2C(=O)c2ccc(OC)c(OC)c2)c1	84.6*	1.2
O=c1[nH]c2c(cc1CNc1ccc(Cl)cc1)c(-c1cccc(F)c1)nn2-c1ccccc1	-1.3	-7.5
CCOc1ccccc1NC(=O)Cn1c(=O)n(CCCC(=O)NCc2ccc(C)cc2)c(=O)c2sccc21	6.2	13.4
COc1cccc(Cn2nc3n(CC(C)C)c(=O)c4ccc(C(=O)NCC(C)C)cc4n3c2=O)c1	0.4	36.4*
O=C(Cn1c(=O)c2sccc2n(Cc2ccc([N+](=O)[O-])cc2)c1=O)NCCc1ccccc1	4.7	24.4
Cc1cc(C)cc(NC(=O)N2CCC(c3nnc(-c4ccccc4)o3)CC2)c1	1.4	14.4
SMILES	UCHL1 inh	OTUD3 block
COc1ccc(-c2nc(-c3cn(-c4ccccc4)nn3)no2)c(OC)c1	1.8	34.5*
Nc1ccc(F)c(NS(=O)(=O)c2ccccc2)c1	30.8*	55.4*
COc1ccc(Cn2ccc3nc(N4CCCCC4)ncc3c2=O)cc1	4.4	19.4
COc1ccc(CN2CCCC23CCCN(C(=O)CCc2cccnc2)C3)cc1F (configuration not stated)	0.5	44.4*
Cc1cn2nnc(C(=O)Nc3ccc(Cl)c(Cl)c3)c2c(=O)[nH]1	0.0	-1.2
Cc1ccc(C(=O)NCCc2nnc3ccc(SCc4c(F)cccc4Cl)nn23)cc1	5.2	8.2
c1ccc2c(N3CCCC3)nnc(-c3nc(C4CC4)no3)c2c1	1.4	3.0
O=c1[nH]c2c(cc1CNc1ccc(Oc3ccccc3)cc1)c(-c1ccc(F)cc1)nn2-c1ccccc1	40.5*	-11.3
Cc1nc(Nc2ncccn2)cc(C2CCCN2)n1 (configuration not stated)	0.1	3.6
O=C(/C=C/C=C/C=C/C1CCCCC1)NC1=C[C@@](O)(/C=C/C=C/C=C/C(=O)NC2=C(O)CCC2=O)[C@@H]2O[C@@H]2C1=O	47.0*	72.8*
CC1OC2CC(O)C1(O)C1=C2C(=O)c2c(O)c3c(c(O)c2C1=O)[C@H](C)O[C@H]1CC(=O)O[C@@H]31 (some centres not stated)	-4.2	-7.3
O=c1[nH]c(C2CCN(S(=O)(=O)c3ccc(S(=O)(=O)N4CCOCC4)cc3)CC2)nc2c1nnn2Cc1ccc(F)cc1	31.2*	8.1
O=C(NCc1ccc2c(c1)OCO2)c1cc2c(s1)CCC2	38.5*	21.9
c1cncc(-c2cnc3sc(NCc4ccc5c(c4)OCO5)nn23)c1	3.0	60.4*
CCOC(=O)N1CCN(S(=O)(=O)c2ccc(C(=O)Nc3ccc(S(N)(=O)=O)cc3)cc2)CC1	0.1	-7.2
CCc1ccc(NS(=O)(=O)c2c[nH]c3ccc([N+](=O)[O-])cc23)cc1	3.6	13.2
O=C(c1ccc(F)cc1Cl)N(c1ccccn1)C1CCCCC1	5.2	3.8
O=[N+]([O-])c1ccc(C(O)CN2CCN(Cc3ccccc3)CC2)cc1 (configuration not stated)	79.1*	8.1
CCOc1ccc(NC(=O)CSc2cc(=O)n(C)c3cc(Cl)ccc23)cc1	0.0	3.0
CN(C(=O)c1cccc2cccnc12)c1nc2c(s1)CCc1occc1-2	2.6	16.9
Cc1ccc(-c2nc(-c3ccccc3)c(S(=O)(=O)CC(=O)Nc3ccc(F)c(Cl)c3)[nH]2)cc1	2.9	1.2
O=C(O)C1C(C(=O)Nc2ccccc2)C2(c3ccccc3)C(=O)C1(c1ccccc1)C(c1ccccc1)=C2c1ccccc1 (configuration not stated)	7.5	64.2*
O=C(NCc1ccc2c(c1)OCO2)c1ccsc1	-1.6	-5.4
CCc1cc(=O)oc2c(C)c(OCC(=O)N3CCC4(O)CCCCC4C3)ccc12 (configuration not stated)	-0.9	0.1
c1ccc(CCNc2nn3c(-c4cccnc4)cnc3s2)nc1	3.7	11.6
SMILES	UCHL1 inh	OTUD3 block
COc1ccc(CSc2nc3ccncc3n2CC(=O)Nc2ccc(C)cc2C)cc1	4.4	33.7*
Cc1nnc(NCc2cccnc2)c2c1nnn2Cc1ccccc1Cl	5.4	-1.3
O=C(c1cccc([N+](=O)[O-])c1)N(c1ccccn1)c1ccccn1	-3.0	-0.9
COc1cc(C2=NO[C@]3(C(=O)Nc4ccccc43)[C@H]2C(=O)c2ccc(C)cc2)ccc1OCC#N	10.5	9.4
COc1ccccc1CNCC(O)(c1ccccc1)c1ccc(F)cc1 (configuration not stated)	5.5	24.3
CO[C@H]1/C=C/C=C\C=C\C[C@@H](OC(=O)[C@H](C)NC(=O)C2CCCCC2)[C@H](C)[C@@H](O)/C(C)=C\CCC2=CC(=O)C=C(NC(=O)C1)C2=O	2.4	1.2
Cc1cccc(CNC(=O)c2cnc3sc4c(n3c2=O)CCCC4)c1	3.5	13.0
Cc1ccc(C(=O)O)cc1NC(=O)C(Sc1cccc(NC(=O)c2ccccc2C)c1)c1ccccc1 (configuration not stated)	2.0	49.3*
CC(=O)Nc1cccc(C(=O)N(Cc2ccco2)C2(C(=O)Nc3c(C)cccc3C)CCCCC2)c1	2.2	-10.3
CC[C@H](C)[C@H](NC(=O)[C@H]([C@@H](C)CC)N(C)C(C)=O)C(=O)N[C@H](C(=O)N[C@@H](CC(C)C)C(=O)C1(C)CO1)[C@@H](C)O (some centres not stated)	25.3	31.1*
Cc1ccc2nc(NC(=O)C3CC(=O)N(Cc4ccccc4)C3)sc2c1 (configuration not stated)	2.3	-13.3
Cc1cc(N2CC(C)OC2=O)nc(C2CCN(C(=O)OC(C)(C)C)CC2)n1 (configuration not stated)	-0.3	7.6
